These results are taken from PubChem BioAssay (NCATS).

The test system of experiment [1] is Zika virus NS2B-NS3 protease (unlinked complex). Nature of the experiment: Primary screen GU Rhodamine qHTS for Zika virus inhibitors: Unlinked NS2B-NS3 protease assay (AID 1347159). Also: nearly all actives have a fitted effect of over 60% in size. Put shortly: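 Enzyme 25 nM in Tris-HCl pH 8.0 + 0.01% Tween 20; compounds up to 114 microM, 15 min RT dark; + Rhod110 substrate 1.5 microM; read t0 and 15 min; delta fluorescence → % inhibition → 4-parameter Hill fit.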
On the technique in general: qHTS replaces the single test concentration by a dilution series.

The test system of experiment [2] is Zika virus NS2B-NS3 protease (linked construct). The experiment can be described thus: Primary screen NINDS Rhodamine qHTS for Zika virus inhibitors (AID 1347160). Also: nearly all actives have a fitted effect of over 55% in size. Put shortly:
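Enzyme (25 nM, linked NS2B-NS3) was preincubated 15 min with compound in 10 mM Tris-HCl pH 8.0, 0.01% Tween 20. Rhodamine110 substrate (1.5 microM) was then added and fluorescence read at start and after 15 min.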

Molecules are shown by their SMILES. Inconclusive results are not listed. Entries that show only a call come without a potency. Unmarked numbers belong to inactive results. Active and inactive are the calls of the source. Calls follow the shape of the dose curve; as a rule, active = well fitted inhibition curve with a large enough effect; inconclusive = small, poorly fitted or top-dose-only effect; inactive = no such curve, though single readings can be large or run the other way.

On to `C[C@@H]1CN(Cc2ccccc2)C[C@H]1c1nc2c(cnn2C2CCOCC2)c(=O)[nH]1`, for which the Potency entry in experiment [1] and in experiment [2] was “inactive” throughout.
Consider `CC(=O)O[C@H]1CC(C)(C)CC2[C@@]13[C@H](O)C[C@]1(C)[C@@]2(CCC2[C@@]4(C)CC[C@H](O[C@@H]5OC[C@H](O[C@@H]6O[C@H](CO)[C@@H](O)[C@H](O)[C@H]6O[C@@H]6OC[C@@H](O)[C@H](O)[C@H]6O)[C@H](O)[C@H]5O[C@@H]5O[C@H](CO)[C@@H](O)[C@H](O)[C@H]5O)C(C)(C)C4CC[C@]21C)O[C@@H]3O` (stereo partly drawn), for which the Potency result in experiment [1] and in experiment [2] was “inactive” each time.
As to `C[C@@]12CC[C@@H]3[C@@](CC[C@H]4[C@@]3(C)CCC[C@@]4(C)C(=O)O)(CC1=O)C2`, the Potency entry in experiment [1] and in experiment [2] was “inactive” each time.
On to `Cc1cc(C)c2c(N)c(C(=O)NCc3ccc(Cl)cc3)sc2n1`, for which the Potency result in experiment [1] and in experiment [2] was “inactive” throughout.
`CC(Oc1ccc2[nH]nc(/C=C/c3cnn(CCO)c3)c2c1)c1c(Cl)cncc1Cl` (stereo not drawn): the Potency result in experiment [1] and in experiment [2] was “inactive” each time.
On to `C=CC1(C)C=C2CCC3C(C)(C)C(O[C@@H]4O[C@@H](CO)[C@H](O)[C@H]4O)CCC3(C)C2CC1O[C@@H]1O[C@H](C)[C@H](O)[C@H](O)[C@H]1O` (stereo partly drawn), for which the Potency entry in experiment [1] and in experiment [2] was “inactive” each time.
As for `C[C@@H]1O[C@@H](O[C@H]2[C@@H]3C=CO[C@@H](O[C@@H]4O[C@H](CO)[C@@H](O)[C@H](O)[C@H]4O)[C@@H]3[C@@]3(CO)O[C@@H]23)[C@H](OC(=O)/C=C/c2ccc(O)c(O)c2)[C@H](O)[C@H]1O`, the Potency entry in experiment [1] and in experiment [2] was “inactive” each time.
In the case of `O=C(Nc1ccc(-c2ccncc2)cc1)N[C@H](CO)c1ccccc1`, the Potency result in experiment [1] and in experiment [2] was “inactive” throughout.
Regarding `COc1cc(O)cc(C)c1C(=O)OC1C(CO)OC(OC2C(O)C(O)C(O)C(O)C2O)C(O)C1O` (stereo not drawn), the Potency entry in experiment [1] and in experiment [2] was “inactive” each time.
Take `CC1(C)CCC2(C(=O)OC3OCC(O)C(O)C3O)CCC3(C)C(=CCC4C5(C)CC(O)C(OC6OC(COC7OCC(O)C(O)C7O)C(O)C(O)C6O)C(C)(C)C5CCC43C)C2C1` (stereo not drawn): the Potency result in experiment [1] and in experiment [2] was “inactive” in each case.
As to `CCc1cnn2c(NCc3ccc[n+]([O-])c3)cc(N3CCCCC3CCO)nc12` (stereo not drawn), the Potency result in experiment [1] and in experiment [2] was “inactive” each time.
As to `O=C1CCC(c2ccccc2)(C2CCN(Cc3ccc(I)cc3)CC2)C(=O)N1` (stereo not drawn), the Potency result in experiment [1] and in experiment [2] was “inactive” each time.
With `COC(=O)CC(O)CC(O)/C=C/c1c(C)ccc2c1C(O)CC(C)C2` (stereo not drawn), the Potency entry in experiment [1] and in experiment [2] was “inactive” in each case.
For `C=C1[C@H](OC(C)=O)[C@H]2[C@@H](OC(C)=O)[C@](C)(OC(C)=O)C[C@]2(OC(C)=O)C(=O)[C@H](C)/C=C/C(C)(C)C(=O)[C@H](OC(=O)C(C)C)[C@H]1OC(C)=O`, the Potency entry in experiment [1] and in experiment [2] was “inactive” each time.
Consider `COc1cc2c(NC3CCN(CC4CCCCC4)CC3)nc(N3CCCN(C(C)C)CC3)nc2cc1OCCCN1CCCCC1`, for which the Potency result in experiment [1] and in experiment [2] was “inactive” each time.
For `O=C1NC(=O)C(c2cn(-c3ccccc3)nc2-c2ccc(F)cc2)N1` (stereo not drawn), the Potency entry in experiment [1] and in experiment [2] was “inactive” in each case.
For `CN[C@H](C(=O)N[C@H](C(=O)N(C)[C@H](/C=C(\C)C(=O)O)C(C)C)C(C)(C)C)C(C)(C)c1ccccc1`, the Potency result in experiment [1] and in experiment [2] was “inactive” throughout.
For `COc1nc2sc(C(=O)NC3CC3)c(N)c2c(C)c1Cl`, the Potency entry in experiment [1] and in experiment [2] was “inactive” throughout.
For `CC(=O)OC1C[C@]2(C)C(O)CC(C)=C[C@H](OC(=O)c3ccc(O)cc3)C2[C@]1(O)C(C)C` (stereo partly drawn), the Potency entry in experiment [1] and in experiment [2] was “inactive” throughout.
Consider `NC(=O)[C@H]1CCS[C@@H]2C[C@]3(CCCN3C(=O)Cc3ccc(NC(=O)COc4ccc(Cl)cc4Cl)cc3)C(=O)N12`, for which the Potency entry in experiment [1] and in experiment [2] was “inactive” throughout.
Take `NC(=O)c1cccc(-c2cc(OC(=O)NC3CCCCC3)ccc2O)c1`: the Potency entry in experiment [1] and in experiment [2] was “inactive” each time.
Take `C[C@@H]1CC[C@@]2(OC1)O[C@H]1C[C@H]3[C@@H]4CC=C5C[C@@H](O)CC[C@]5(C)[C@H]4CC[C@]3(C)[C@H]1[C@@H]2C`: the Potency entry in experiment [1] and in experiment [2] was “inactive” in each case.
In the case of `COc1cc2nc(N3CCC(N4CCCCC4)CC3)nc(NC3CCCCCC3)c2cc1OC`, the Potency result in experiment [1] and in experiment [2] was “inactive” throughout.
For the compound `COc1c2cc(c(O)c1OC)-c1cc(ccc1O)CCC(O)CCCC2` (stereo not drawn), the Potency result in experiment [1] and in experiment [2] was “inactive” each time.
With `COC(=O)CC(O)C1OC(c2ccccc2)C(O)C1O` (stereo not drawn), the Potency entry in experiment [1] and in experiment [2] was “inactive” throughout.
Take `CC(C)CC1NC(=O)C2CC3(O)c4ccccc4NC3N2C1=O` (stereo not drawn): the Potency entry in experiment [1] and in experiment [2] was “inactive” each time.
Consider `COC(=O)C1=CO[C@@H](O[C@@H]2O[C@H](CO)[C@@H](O)[C@H](O)[C@H]2O)[C@H]2[C@@H]1C=C[C@@]21C=C([C@H](C)O)C(=O)O1`, for which the Potency entry in experiment [1] and in experiment [2] was “inactive” each time.
`O=S(=O)(c1ccc(S(=O)(=O)n2cnc3ccccc32)cc1)N1CCCCCC1`: the Potency entry in experiment [1] and in experiment [2] was “inactive” throughout.
`COc1ccc(F)cc1-c1cc(NC(=O)[C@@H]2CCCNC2)ncc1Cl`: the Potency entry in experiment [1] and in experiment [2] was “inactive” each time.
